MCF10A rereplic: inducers of DNA re-replication in MCF 10A breast cells; MCF 10A DNA re-replication, Hoechst nuclear intensity, 48 h; Potency, µM (series often up to 46.1 µM), for inactives: at the top dose activity, positive = re-replication, usual class: activators; hit rate 2.9% among 350,000; AID 624296; note: potency is the fitted concentration of half-maximal effect; % of control where 0% means no effect; nearly all actives have a fitted effect of over 50% in size
D3 ag: agonists of human D3 dopamine receptor; P35462; D3R DiscoveRx beta-arrestin cells, luminescence, 90 min; max activation, %; hit rate 0.58% among 410,000; AID 652048; in the data active = max activation above about 30%; note: 0% is about no effect
Target sequence (P35462 whole entry, looked up): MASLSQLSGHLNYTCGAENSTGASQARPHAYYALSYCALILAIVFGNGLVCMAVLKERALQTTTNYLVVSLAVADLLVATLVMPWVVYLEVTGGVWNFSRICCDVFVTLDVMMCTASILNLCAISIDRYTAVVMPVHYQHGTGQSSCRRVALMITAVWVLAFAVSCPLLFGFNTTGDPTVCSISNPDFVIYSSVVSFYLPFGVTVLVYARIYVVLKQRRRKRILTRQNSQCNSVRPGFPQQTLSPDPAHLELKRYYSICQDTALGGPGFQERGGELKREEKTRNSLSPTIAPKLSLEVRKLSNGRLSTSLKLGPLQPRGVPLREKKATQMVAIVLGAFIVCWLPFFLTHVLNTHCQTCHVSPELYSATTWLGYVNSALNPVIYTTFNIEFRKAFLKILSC
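Agonist-mode cell screen: cells plated at 1500/well and incubated overnight at 37 °C, then exposed to library compounds for 90 min at 37 °C. Detection reagent was added for 30–60 min at room temperature, and luminescence was read.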
KB-3-1 tox: kills parental KB-3-1 adenocarcinoma cells; KB-3-1 viability, CellTiter-Glo ATP luminescence, 72 h; Potency, µM (doses to about 46.1 µM), most hits filed as cytotoxic; hit rate 1.4% among 400,000; AID 1347075; note: potency is the fitted concentration of half-maximal effect; % is set by controls: 0 for no effect and ±100 for the full control effect; nearly all actives have a fitted effect of over 60% in size
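KB-3-1 parental drug-naive adenocarcinoma cells in DMEM/10% FBS, incubated 72 h at 37 C with pin-transferred compounds across a concentration series. Viability by CellTiter-Glo luminescence; concentration-response curves fitted after normalization.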
KB-V1 MDR tox: kills drug-selected multidrug resistant KB-V1 cells | KB-V1 MDR cells viability, CellTiter-Glo, 72 h | Potency, µM (doses to about 46.1 µM), actives largely listed as cytotoxic | hit rate 3.4% among 400,000; note: potency is the fitted concentration of half-maximal effect; % is set by controls: 0 for no effect and ±100 for the full control effect; nearly all actives have a fitted effect of over 60% in size
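KB-V1, DMEM (no phenol red) + 10% FBS; cpd pin-transferred, titration series; 72 h, 37 degrees C; CellTiter-Glo, luminescence. Data normalized, curve-fit.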
SW480 rereplic: induces DNA re-replication in SW480 colon adenocarcinoma cells. SW480 DNA re-replication, Hoechst DNA content imaging, 48 h. Potency, µM (doses to about 46.1 µM), for inactives: at the highest dose re-replication activation, usual class: activators. hit rate 1.8% among 340,000. AID 624297; note: potency is the fitted concentration of half-maximal effect; % of control where 0% means no effect; nearly all actives have a fitted effect of over 55% in size
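Readout is total intensity of Hoechst-stained nuclei, excited at 405 nm and collected at 500-530 nm. Compound treatment lasted 48 hr at 37 C in 5% CO2 before staining.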
D3 antag: D3 dopamine receptor (human) antagonism | P35462 | D3R cells, DiscoveRx beta-arrestin luminescence, antagonist mode; active compounds read low | max response, negative = inhibition, % | hit rate 2.5% among 360,000 | AID 652054; in the data active = max response below about -50%; inconclusive = no clear call, values can overlap the other calls; note: % is set by controls: 0 for no effect and ±100 for the full control effect
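Cells plated overnight at 1500 cells/well, then exposed to library compounds with dopamine controls for 90 minutes at 37 degrees C. DiscoveRx reagent added for 30–60 minutes at room temperature; luminescence read, quantitative HTS format.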
Starred values were filed as active, the others as inactive; i = inactive; ? = inconclusive; . = not tested or not shown; ! = not confirmed by another sample; [ ] = another dose, or the depositor's remark. Rows were chosen to be rich in hits. Some 8.9% of all compounds tested hit in one or more screens of this group. Unless noted, calls come from the whole dose curve; as a rule, active = well fitted curve in the direction sought with a large enough effect; inconclusive = small, poorly fitted or top-dose-only effect, or another doubt; inactive = no such curve, though single readings can be large; an effect the other way counts as inactive or inconclusive.

SMILES | MCF10A rereplic | D3 ag | KB-3-1 tox | KB-V1 MDR tox | SW480 rereplic | D3 antag
Brc1cccc(Cn2c(-c3cncs3)nc3ccccc32)c1 | 27% | -1 | ? | ? | 2% | 17
COc1ccc(-c2csc(NC(=O)c3c(C)noc3C)n2)cc1 | -8% | -13 | i | i | -1% | 20
CN(CCCS(=O)(=O)[O-])c1ccc(/C=C/c2ccc3ccccc3[n+]2C)cc1 | -2% | 4 | ? | i | -5% | 5
O=C(/C=C/c1ccc(Br)cc1)NC(=S)Nc1ccc(S(=O)(=O)Nc2nccs2)cc1 | -4% | -25 | i | i | 4% | -53*
CC1CCN(CC(=O)Nc2ccc(S(=O)(=O)N3CCCCC3)cc2)CC1 | 2.3µM* | -15 | i | i | 12% | -10
CCc1ccccc1NC(=O)c1nnn(-c2ccc(F)cc2)c1C | . | 8 | i | i | . | .
O=C(NNS(=O)(=O)c1ccccc1[N+](=O)[O-])c1ccccc1[N+](=O)[O-] | -14% | -2 | i | i | 0.52µM* | 17
O=C(COc1ccc(-c2ccccc2)cc1)N1CCN(S(=O)(=O)Cc2ccccc2)CC1 | 1% | -3 | 3.7µM* | 4.6µM* | ? | 3
CCOC(=O)CSc1nc2cc(C(=O)OC)ccc2c(=O)n1CCN1CCOCC1 | 1% | -1 | i | 16µM* | -3% | -4
CCOc1cc(/C=N\NC(=O)Cc2ccccc2)ccc1OCC(=O)Nc1ccc(C)c(C)c1 | 15µM* | 5 | ? | ? | -1% | -21
Nc1ncccc1OCc1cccc(C(F)(F)F)c1 | -10% | 0 | ? | ? | 7% | 1
O=[N+]([O-])c1ccc(-c2nc(-c3ccncc3)no2)cc1 | -9% | 1 | i | 18µM* | 2% | 2
CCCCNC(=NCc1cccc(C(F)(F)F)c1)Nc1ccccc1 | ? | -7 | ? | 21µM* | ? | 0
CCCCc1ccc(NC(=O)COc2cccc3c(=O)n(C)ccc23)cc1 | . | 3 | ? | i | . | .
Cn1cccc1/C=C(\C#N)c1ccccc1 | -13% | -6 | i | i | -10% | -4
CC12CCC(C(=O)N3CCCc4ccccc43)(CC1=O)C2(C)C (stereo unspecified) | 4% | 3 | i | 16µM* | 0% | -3
Cc1ccc2[nH]nc(C(=O)N3CCCC(C(=O)c4ccc(Cl)cc4)C3)c2c1 (stereo unspecified) | ? | 34* | i | ? | -66% | 33
c1ccc(-c2ccc(-c3nc(-c4ccncc4)no3)cc2)cc1 | 15µM* | 45* | i | ? | 15% | 38
O=C(Nc1ccccc1N1CCCC1)C1CCN(S(=O)(=O)c2ccccc2C(F)(F)F)CC1 | 21% | -2 | i | ? | 2% | 13
CC(=O)Oc1c(C)c2c3c(c1OC(C)=O)[C@@H](C)CC[C@@H]3[C@@H](C)C[C@H]2C=C(C)C | 26µM* | 43* | i | ? | 6% | 5
Cc1ccc(S(=O)(=O)N2CCOCC2)cc1NC(=O)CNCc1cccnc1 | 0% | 80* | i | i | -5% | 21
COC(=O)c1ccc(Cl)cc1NC(=O)N(Cc1ccc(OC)cc1)C1CCN(C(C)=O)CC1 | . | 9 | i | i | . | .
COc1ccccc1/C=C/C=N/n1c(COc2ccccc2)n[nH]c1=S | 140%[0.0737 µM] | -6 | i | i | -3% | -86*
CCCCNC(=O)O[C@@H]1C[C@@H]2CCN3C(=O)CCC[C@H]([C@H]1CC)[C@H]23 | 10% | 9 | i | 21µM*! | -12% | 12
Cc1ccc(N=C2NC(=O)/C(=C/c3cccn3C)S2)cc1 | ? | -18 | ? | ? | 10µM* | -24
SMILES | MCF10A rereplic | D3 ag | KB-3-1 tox | KB-V1 MDR tox | SW480 rereplic | D3 antag
O=C(N/N=C/c1ccc(O)cc1O)c1ccc(CN2C(=O)c3cccc4cccc2c34)cc1 | ? | 30 | ? | ? | ? | 5
O=S(=O)(c1ccc2c(c1)C(=NO)c1cc(S(=O)(=O)N3CCCCC3)ccc1-2)N1CCCCC1 | 2.1µM* | -9 | 1.2µM* | 5.2µM* | 12µM* | ?
COCCn1c(SCC(=O)Nc2cccc(C)c2C)nc2c(oc3ccccc32)c1=O | . | -1 | i | i | . | .
CCC(Sc1nnc2c3ccccc3n(C)c2n1)C(=O)Nc1nnc(C(C)C)s1 (stereo unspecified) | . | -13 | i | i | . | .
Cc1ccc(CCNC(=O)CN2CCN(Cc3ccc(Cl)cc3)C2=O)cc1 | . | 2 | i | i | . | .
Cc1nc2c(c3c1[nH]c1ccccc13)C(O)CC(C)(C)C2 (stereo unspecified) | 18µM* | 5 | ? | 16µM* | ? | 17
CN1CCN(C(CNC(=O)c2cccc(F)c2)c2ccc3c(c2)OCO3)CC1 (stereo unspecified) | . | -16 | i | i | . | .
O=C(Nc1ccccc1)NC1CCCc2ccccc21 (stereo unspecified) | -2% | -2 | i | i | 1.2µM* | -12
Cc1ccc(-c2nn(CC(=O)NCc3ccccc3)c3c2cnc2ccc(F)cc23)cc1C | . | -7 | i | i | . | .
O=C(/C(=C/O)N=Nc1ccccc1)c1ccco1 | 15µM* | 2 | i | i | ? | -6
Cc1cc2ncn(CCOc3ccccc3)c2cc1C | 19% | -14 | i | 23µM* | -60% | 2
CCc1cc2c(CN(C)Cc3ccccc3F)cc(=O)oc2cc1O | 18µM* | 9 | ? | 12µM* | ? | 4
Cc1c(Nc2ccc3nonc3c2[N+](=O)[O-])c(=O)n(-c2ccccc2)n1C | 2% | 1 | i | i | -5% | -1
COc1ccc(C)cc1NC(=O)C1COc2ccccc2C1 (stereo unspecified) | . | 8 | i | i | . | .
Cc1cc(O)c2c(c1)O[C@@]1(C)CC[C@H]3C(C)(C)CCCC34CO[C@@H]2[C@H]41 (stereo partly specified) | . | 5 | . | . | . | .
CCOC(=O)c1c(S(=O)(=O)N2CCC(C(=O)Nc3ncccc3C)CC2)c(C)n(C)c1C | . | 8 | i | i | . | .
COc1ccc(-c2oc(=O)c3cc(OC)c(OC)cc3c2-c2cc(F)cc(OC)c2)cc1 | ? | 22 | i | i | 25% | 61
CCCCCCCCN1C(=O)[C@H](CC(=O)NCc2cccc(C(F)(F)F)c2)C[C@@]2(C(=O)OCC)CCCC=C12 | . | 7 | ? | ? | . | 50

Source: PubChem (National Center for Advancing Translational Sciences (NCATS))
